Results from PubChem BioAssay (Tox21).
Unmarked numbers belong to inactive results. Activity calls are given as the source filed them. Calls come from the whole dose curve; as a rule, active = well fitted curve in the direction sought with a large enough effect in the repeat runs; inconclusive = weak or mixed curves; inactive = flat fitted curve, though single readings scatter.

experiment: qHTS assay to test for compound auto fluorescence at 460 nm (blue) in HEK293 cell free culture (AID 720681); settings: cell-free medium, autofluorescence 405/460 nm (blue); series mostly up to 91.3 µM; fluorescence, % of fluorescent control: at the top concentration
Text: U.S. Tox21 Program National Center for Advancing Translational Sciences [NCATS] NIH Chemical Genomics Center [NCGC] U.S. Environmental Protection Agency [EPA] National Institutes of Environmental Health Sciences [NIEHS] National Toxicology Program [NTP] U.S. Food and Drug Administration [FDA] Tox21 Assay Overview: Compound auto fluorescence often interferes with screening of the compound library against various biological targets and signaling pathways. Some of these compounds may have fluorophoric properties. Such properties may interfere with the assay outputs resulting in false positives and/or negatives. To decrease such complications and ensure the compound activities are relevant in terms of biological response, the Tox21 10K compound library was screened for auto fluorescence. From the fluorophores used as reporter signals in our screening assays, the auto fluorescence equivalencies of compounds against three fluorophores have been evaluated: Triamterene, Fluorescein and Rose Bengal sodium for blue, green and red fluorescence, respectively. The fluorescence intensities were measured using Excitation/Emission wavelengths at 405/460nm, 485/535nm and 540/590nm for blue, green and red labels, respectively. This assay includes the blue fluorescence data.
Tox21 Assay Protocol Summary: 5 uL of culture medium (DMEM containing 10% FBS) per well was dispensed into black wall/clear bottom 1536-well plates using a Multidrop Combi Dispenser (ThermoFisher Scientific, Waltham, MA). After 23 nL compound or DMSO vehicle was transferred into assay plate by a pintool work station (Kalypsys, San Diego, CA), fluorescence intensities in the assay plates were measured by an Envision (PerkinElmer, Shelton, CT) plate reader using three labels for measuring blue, green and red fluorescence at […] 460, 535 and 590nm respectively.
% is set by controls: 0 for no effect and ±100 for the full control effect.

Row | SMILES | fluorescence, % of fluorescent control | outcome
1 | NC(=O)N1c2ccccc2CC(=O)c2ccccc21 | 0.846% [at 46 µM] | –
2 | CCCCCC(C)N (stereo not given) | 0.167% [at 46 µM] | –
3 | CCCCc1nc(Cl)c(CO)n1Cc1ccc(-c2ccccc2-c2nn[nH]n2)cc1 | -0.11% [at 46 µM] | –
4 | CCOCC(C)O (stereo not given) | -0.0907% | –
5 | Clc1cc(Cl)c(Cl)nc1Cl | 0.04% | –
6 | CN1CCC(=C2c3ccccc3CCc3cccnc32)CC1 | 0.349% [at 46 µM] | –
7 | CC1=NS(=O)(=O)c2cc(Cl)ccc2N1 | 0.145% [at 46 µM] | –
8 | COc1cc2c(cc1OC)-c1cc3ccc(OC)c(OC)c3c[n+]1CC2 | 0.0113% | –
9 | CC1=NN(c2cccc(S(=O)(=O)O)c2)C(=O)C1 | 0.0027% | –
10 | CCCCCCCC1CCCC1=O (stereo not given) | 0.0243% | –
11 | CC(=O)Oc1cccc(C)c1 | 0.0319% [at 46 µM] | –
12 | O=C(CO)[C@@H](O)[C@H](O)[C@H](O)CO | – | inactive
13 | CCCC[N+](C)(CCCC)CCCC | -0.172% | –
14 | CCCCOCCOC(=O)COc1cc(Cl)c(Cl)cc1Cl | -0.0521% | –
15 | O=Cc1cccc(Br)c1 | -0.135% [at 95.7 µM] | –
16 | O=C(O)CCSCCC(=O)O | -0.189% | –
17 | CCOc1ccccc1OCC | 0.003% | –
18 | CCCOC(=O)CC | 0.0873% | –
19 | CN1C(C)(C)CC(O)CC1(C)C | 0.0163% | –
20 | COC(=O)Nc1ccc(Cl)c(Cl)c1 | 0.0181% | –

Row | SMILES | fluorescence, % of fluorescent control | outcome
21 | C[C@@H]1C[C@H]2[C@@H]3C[C@H](F)C4=CC(=O)C(Cl)=C[C@]4(C)[C@@]3(F)[C@@H](O)C[C@]2(C)[C@@]1(O)C(=O)CO | -0.107% [at 46 µM] | –
22 | CC1=CCC(O)(C(C)C)CC1 (stereo not given) | -0.014% | –
23 | O=C(O)CNC(=O)c1ccccc1 | 0.0686% [at 46 µM] | –
24 | COc1cc(C)nc(-n2nc(C)cc2OC)n1 | -0.0196% [at 18.6 µM] | –
25 | CCOC(=O)c1ccccc1 | 0.188% | –
26 | O=[N+]([O-])c1ccc(/C=N\O)o1 | 0.0216% [at 46 µM] | –
27 | CC(C#N)(CCC(=O)O)N=NC(C)(C#N)CCC(=O)O (stereo not given) | 0.131% | –
28 | COc1cc(-c2ccc(=O)[nH]n2)ccc1OC(F)F | -0.0156% [at 46 µM] | –
29 | CCCCCCC#CC(=O)OC | -0.032% | –
30 | CCOC(=O)OC(C)OC1=C(C(=O)Nc2ccccn2)N(C)S(=O)(=O)c2ccccc21 (stereo not given) | -0.022% [at 46 µM] | –
31 | CNC(=O)Nc1ccc(Cl)c(Cl)c1 | -0.0366% | –
32 | Cc1cc(C)c(N=Nc2c(O)c(S(=O)(=O)O)cc3cc(S(=O)(=O)O)ccc23)cc1C | -0.0769% [at 9.17 µM] | –
33 | CC(CO)(CO)[N+](=O)[O-] | 0.118% | –
34 | CC(=O)N1C[C@H](O)C[C@H]1C(=O)O | 0.855% [at 46 µM] | –
35 | CC(N)C12CC3CC(CC(C3)C1)C2 (stereo not given) | -0.0361% [at 46 µM] | –
36 | CO[Si](C)(OC)c1ccccc1 | -0.0025% | –
37 | CN(C)C(=O)Oc1cccc([N+](C)(C)C)c1 | 0.0695% [at 46 µM] | –
38 | CCN[C@@H]1C[C@H](N)[C@@H](OC2OC(CN)=CCC2N)[C@H](O)[C@H]1O[C@H]1OC[C@](C)(O)[C@H](NC)[C@H]1O (stereo not given in full) | -0.0049% [at 46 µM] | –
39 | CCOc1ccc2nc(S(N)(=O)=O)sc2c1 | -0.101% [at 46 µM] | –
40 | CCO[Si](OCC)(OCC)c1ccccc1 | -0.315% | –
